Bcl-xL primary: inhibitors of human Bcl-xL, primary screen, biochemical, fluorescence polarization, HTS; Bcl-2-like protein 1 (Homo sapiens), Q07817; GST-Bcl-xL / FITC-Bim BH3 peptide fluorescence polarization; inhibition, % at 10.9 µM; 320,000 compounds, 0.7% hits; AID 2129, 2009;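 active means inhibition above the mean of all tested compounds plus 3 SD, cutoff set per campaign, cut at about 30% in these data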;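 further: 0% = DMSO wells and 100% = unlabeled Bim-BH3 peptide competitor; inhibitors lower millipolarization by displacing the labeled peptide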
Target sequence (Q07817 whole entry, looked up): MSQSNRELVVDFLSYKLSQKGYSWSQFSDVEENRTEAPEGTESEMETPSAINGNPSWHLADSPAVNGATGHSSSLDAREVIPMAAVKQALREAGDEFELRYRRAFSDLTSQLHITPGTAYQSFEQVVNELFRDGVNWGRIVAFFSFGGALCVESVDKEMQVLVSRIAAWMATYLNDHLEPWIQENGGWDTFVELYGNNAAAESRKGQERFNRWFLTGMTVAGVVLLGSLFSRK
E coli Lon inh: inhibitors of E. coli Lon protease, primary screen, biochemical, fluorescence polarization | P0A9M0 | inhibition, % at 7.94 µM | purified E. coli Lon protease | 360,000 compounds, 0.42% hits; in the data active means inhibition above about 13%, passing the limit was not always enough;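 further: 0% = enzyme with probe and DMSO and 100% = no enzyme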
EBV gp42 inh: Epstein-Barr virus gp42 inhibitors, primary screen, biochemical, uHTS, fluorescence polarization. Glycoprotein 42 (Epstein-Barr virus (strain AG876)), Q1HVG2. 220,000 compounds, 0.42% hits. AID 1085, 2008. Fluorescence polarization binding assay, mP read-out. inhibition, % (tested at 21.74 µM); in the data active means inhibition above about 50%
MEX-5 binding: MEX-5 zinc finger RNA-binding disruptors – biochemical, C. elegans, fluorescence polarization, MLPCN library, primary screen. Zinc finger protein mex-5 (Caenorhabditis elegans), Q9XUB2. MEX-5/FITC-TCR2 RNA binding; stronger effect = lower value. activity score (negative = inhibition of binding), % at 10 µM. 300,000 compounds, 0.38% hits. AID 1832, 2009;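 active means inhibition past about -25% in most replicates, and total fluorescence under double the plate's negative control median, limit read from the data; inconclusive means replicates evenly split on the limit, or fluorescence at least double controls; inactive means too little inhibition in most replicates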;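 further: 0% = DMSO and -100% = 5 µM competing unlabeled TCR2 RNA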
GLD-1 TGE inh: GLD-1/TGE RNA complex disruptors, primary screen, biochemical, fluorescence polarization. 320,000 compounds, 0.44% hits. purified GLD-1 + fluorescein TGE RNA. inhibition, % at 5.96 µM;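 active means percent inhibition above a per-plate cutoff, the plate mean of test compounds plus 3 SD, cut at about 30% in these data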;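 further: 0% = DMSO wells with GLD-1 and probe and 100% = wells lacking GLD-1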
MCL1-BIM inh: inhibitors of MCL1 binding to BIM-BH3, primary screen, biochemical, fluorescence polarization; Induced myeloid leukemia cell differentiation protein Mcl-1 (Homo sapiens), Q07820; GST-MCL1 / FITC-Bim-BH3 fluorescence polarization; inhibition, % at 10.9 µM; 320,000 compounds, 0.68% hits;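 active means inhibition above the mean inhibition of all tested compounds plus 3 SD, set per campaign, cut at about 40% in these data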;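 further: 0% = DMSO wells and 100% = unlabeled Bim-BH3 peptide control; higher means more loss of mP so more displacement of Bim peptide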
Target sequence (Q07820 whole entry, looked up): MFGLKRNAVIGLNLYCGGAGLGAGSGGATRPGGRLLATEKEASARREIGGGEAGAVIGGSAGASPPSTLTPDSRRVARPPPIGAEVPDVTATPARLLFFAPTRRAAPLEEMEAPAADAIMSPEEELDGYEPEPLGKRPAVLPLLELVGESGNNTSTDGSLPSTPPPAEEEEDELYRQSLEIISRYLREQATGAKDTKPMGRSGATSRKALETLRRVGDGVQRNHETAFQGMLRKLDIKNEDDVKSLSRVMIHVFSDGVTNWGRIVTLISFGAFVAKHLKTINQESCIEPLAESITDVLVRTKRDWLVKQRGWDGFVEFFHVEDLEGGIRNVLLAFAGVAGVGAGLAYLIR
* = called active by the depositor. The list is not random: actives were taken first. Their share in the collection is about 1.5%.

`O=C(Nc1ccccc1OC(=O)c1ccccc1)c1ccccc1` gave E coli Lon inh -13.
CCn1c(C)nc2cc(N)ccc21 was read as Bcl-xL primary 3, E coli Lon inh -13, EBV gp42 inh -24, MEX-5 binding -51*, GLD-1 TGE inh -1 and MCL1-BIM inh 7.
`CCCCCCc1cc2cc(S(=O)(=O)c3ccc(F)cc3)c(=O)oc2cc1O` gave Bcl-xL primary 10, E coli Lon inh 7, EBV gp42 inh -8, MEX-5 binding 1, GLD-1 TGE inh 60* and MCL1-BIM inh 1.
`COc1cccc(-n2c([S-])c(C(=O)Nc3ccc(S(=O)(=O)N4CCOCC4)cc3)[n+]3cc(C(N)=O)ccc23)c1` gave Bcl-xL primary 36*, E coli Lon inh 12, EBV gp42 inh -3, MEX-5 binding -2, GLD-1 TGE inh 23 and MCL1-BIM inh 35.
Screening CCN(CC(=O)Nc1c(F)cccc1F)C(=O)CSc1nc(C)cc(C)n1 returned Bcl-xL primary 2, E coli Lon inh 0, MEX-5 binding -1, GLD-1 TGE inh 2 and MCL1-BIM inh 9.
Screening CC1CN(Cc2c(O)ccc3c(=O)c(-c4ccccc4)coc23)CC(C)O1 (configuration not stated) returned Bcl-xL primary 4, E coli Lon inh -1, EBV gp42 inh 0, MEX-5 binding 1, GLD-1 TGE inh 0 and MCL1-BIM inh -3.
`O=c1cc(-c2ccc(O)c(O)c2)oc2cc(O)cc(O)c12` gave Bcl-xL primary 13, E coli Lon inh -5, EBV gp42 inh 8, MEX-5 binding -33*, GLD-1 TGE inh 5 and MCL1-BIM inh 38.
CCOc1cccc(-c2nc3c(s2)CCc2onc(-c4cccc([N+](=O)[O-])c4)c2-3)c1 was read as Bcl-xL primary 0, E coli Lon inh 5, MEX-5 binding 0, GLD-1 TGE inh 2 and MCL1-BIM inh -2.
For COC/C=C/C1=CC2=CC(=O)C(C)(O)C(=O)C2=CO1 (configuration not stated) the results were Bcl-xL primary 13, MEX-5 binding -47*, GLD-1 TGE inh 3 and MCL1-BIM inh 64*.
CC1(C)CC(=O)C2=C(C1)Nc1ccccc1NC2c1cccs1 (configuration not stated) was read as Bcl-xL primary 6, E coli Lon inh 2, EBV gp42 inh -21, MEX-5 binding 2, GLD-1 TGE inh -8 and MCL1-BIM inh 7.
NC(c1ccccc1)c1csc(Nc2cc(Oc3ccccc3)ncn2)n1 (configuration not stated) was read as E coli Lon inh -9.
For CCn1cc(/C=C(\NC(=O)c2ccccc2F)C(=O)NCCCn2ccnc2)c2ccccc21 the results were Bcl-xL primary 7, E coli Lon inh -2, MEX-5 binding 0, GLD-1 TGE inh 3 and MCL1-BIM inh 3.
For O=C(CSc1ccc(-c2ccco2)nn1)Nc1ccccc1 the results were Bcl-xL primary 9, E coli Lon inh 0, EBV gp42 inh -14, MEX-5 binding 1, GLD-1 TGE inh 5 and MCL1-BIM inh 7.
`CCOc1ccc(Cc2c(C)[nH]c3ccc(C(=O)O)cc3c2=S)cc1` gave Bcl-xL primary 31*, E coli Lon inh 3, MEX-5 binding -5, GLD-1 TGE inh 21 and MCL1-BIM inh 31.
Screening CNCc1ccccc1Sc1cccc(O)c1 returned Bcl-xL primary 4, E coli Lon inh 11, EBV gp42 inh -3, MEX-5 binding 0, GLD-1 TGE inh 4 and MCL1-BIM inh -6.
CCN1C(=O)/C(=C/C2=Cc3ccccc3OC2C)SC1=S (configuration not stated) was read as Bcl-xL primary -29, E coli Lon inh -66, EBV gp42 inh 52*, MEX-5 binding -1, GLD-1 TGE inh -24 and MCL1-BIM inh -50.
For O=C(c1ccc(F)cc1Cl)N(Cc1ccco1)C1CCS(=O)(=O)C1 (configuration not stated) the results were Bcl-xL primary 11, E coli Lon inh -3, GLD-1 TGE inh 4 and MCL1-BIM inh 12.
`N#Cc1sc2nc(-c3ccccc3)cc(-c3ccco3)c2c1N` gave Bcl-xL primary 18, E coli Lon inh 4, EBV gp42 inh 11, MEX-5 binding -5, GLD-1 TGE inh 6 and MCL1-BIM inh 16.
Screening N#CC1CC(c2ccc([N+](=O)[O-])cc2)=NN1c1ccc([N+](=O)[O-])cc1 (configuration not stated) returned Bcl-xL primary -38, E coli Lon inh -31, EBV gp42 inh 94*, MEX-5 binding -14, GLD-1 TGE inh -19 and MCL1-BIM inh -73.
`O=C(OC[C@H]1O[C@@H](OC(=O)c2cc(O)c(O)c(OC(=O)c3cc(O)c(O)c(O)c3)c2)[C@H](OC(=O)c2cc(O)c(O)c(OC(=O)c3cc(O)c(O)c(O)c3)c2)[C@@H](OC(=O)c2cc(O)c(O)c(OC(=O)c3cc(O)c(O)c(O)c3)c2)[C@@H]1OC(=O)c1cc(O)c(O)c(OC(=O)c2cc(O)c(O)c(O)c2)c1)c1cc(O)c(O)c(OC(=O)c2cc(O)c(O)c(O)c2)c1` gave Bcl-xL primary 55*, GLD-1 TGE inh 90* and MCL1-BIM inh 76*.
`CSc1nc(=S)c2[nH]c(=S)[nH]c2[nH]1` gave E coli Lon inh 1, EBV gp42 inh 0 and MEX-5 binding -99*.
For CCOC(=O)Cn1c(=O)oc2cc(S(=O)(=O)NCc3ccccn3)ccc21 the results were Bcl-xL primary -1, E coli Lon inh 26*, EBV gp42 inh -17, MEX-5 binding 3, GLD-1 TGE inh 2 and MCL1-BIM inh -2.
Screening COc1cc(/C=C/C(=O)N2CCN(C(=O)/C=C/c3cc(OC)c(OC)c(OC)c3)CC2)cc(OC)c1OC returned Bcl-xL primary 4, E coli Lon inh -4, MEX-5 binding 2, GLD-1 TGE inh 109* and MCL1-BIM inh 0.
For CCOc1ccc(S(=O)(=O)Nc2cc(SCC(=O)O)c(O)c3ccccc23)cc1 the results were E coli Lon inh 24 and MEX-5 binding -51*.
Screening COc1ccc(-c2cc3c(=O)n(CC(=O)NCc4cccnc4)ncn3n2)cc1 returned Bcl-xL primary -2, E coli Lon inh 3, MEX-5 binding 0, GLD-1 TGE inh 7 and MCL1-BIM inh 0.
CC1(C)c2ccccc2N(CC(N)=O)C12C=Cc1ccccc1O2 (configuration not stated) was read as Bcl-xL primary 0, E coli Lon inh 8, EBV gp42 inh -2, MEX-5 binding -1, GLD-1 TGE inh -6 and MCL1-BIM inh -2.
Screening CCCN(CC(=O)Nc1ccccc1OC)C(=O)C1=COCCO1 returned Bcl-xL primary 4, E coli Lon inh 3, GLD-1 TGE inh -5 and MCL1-BIM inh 13.

Screening data deposited in PubChem BioAssay by several laboratories.
